High-throughput results deposited in PubChem by Bradner/Qi Labs at DFCI.
The sample as a whole holds a higher share of hits than the screen did.
CBX7 AlphaScr: blocks human CBX7 binding to H3K27me3 peptide; 1.1% of 66,000 active; AlphaScreen His6-CBX7 / biotin-H3K27me3 peptide binding; hits give low values; O95931; normalised signal (fraction of DMSO) (test concentration not listed); AID 1224903; in the data active = normalised signal below about 0.5
Target sequence (O95931 whole entry, looked up): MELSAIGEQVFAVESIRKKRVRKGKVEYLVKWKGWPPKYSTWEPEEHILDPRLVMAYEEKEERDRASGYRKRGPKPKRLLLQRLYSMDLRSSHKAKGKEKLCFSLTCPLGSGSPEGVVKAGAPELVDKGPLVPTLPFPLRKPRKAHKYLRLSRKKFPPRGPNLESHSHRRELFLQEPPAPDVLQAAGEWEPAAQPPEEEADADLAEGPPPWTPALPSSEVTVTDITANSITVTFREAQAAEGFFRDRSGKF
Of the large screens only hits and unclear results are named; the others gave an inactive call; ! = not confirmed by another sample.

CCC1Oc2ccc(Cl)cc2N(CC(=O)NC2CCCC(C)C2C)C1=O (stereo not given)	none
CCCC(O)(c1ccc(OC)c(F)c1)C(CN1CCCCC1)c1ccccc1 (stereo not given)	none
CCCCN1CCCc2cc(CN(CCCN3CCOCC3)C(=O)Nc3ccc(C)c(C)c3)ccc21	CBX7 AlphaScr 0.22
O=C(Nc1ccccn1)c1nc[nH]c1C(=O)O	CBX7 AlphaScr 0.3
COc1cccc(-n2ccnc2SCC(=O)Nc2ccc(OC)cc2OC)c1	none
CCOc1ccc(Cn2nnc(-c3ccc(OCc4ccccc4F)cc3)n2)cc1OCC	none
Cc1ccc(-n2ncc3c(NCc4ccccn4)ncnc32)c(C)c1	CBX7 AlphaScr 0.12
CN(c1ccccc1)S(=O)(=O)c1ccc(C(=O)Nc2nc(-c3ccc(Cl)cc3)cs2)cc1	none
CC(C)(C)c1ccc(-c2nnc3sc(-c4ccccn4)nn23)cc1	CBX7 AlphaScr 0.11
COc1ccc(-c2noc(N(C)CC(=O)Nc3ccccn3)n2)cc1	none
c1ccc(C(Cc2nc(-c3cccnc3)no2)c2ccccc2)cc1	none
CCOc1ccccc1NC(=O)CSc1nccn1-c1ccc(Cl)cc1	CBX7 AlphaScr 0.31
COc1ccc(-c2noc(N(C)CC(=O)Nc3cc(C)on3)n2)cc1	CBX7 AlphaScr 0
CC(=O)N1CCc2cc(S(=O)(=O)N3CC(=O)N(CCc4ccccc4)C(=O)C3)ccc21	none
Cc1cc(C)c(S(=O)(=O)Nc2cccc3cccnc23)c(C)c1	none
CC(C)CCNC(=O)CC1Oc2ccc(Cl)cc2NC1=O (stereo not given)	none
COc1ccc(CNc2ccc3c(c2)ncn3C)cc1OC	none
CCOC(=O)c1cnc2c(OC)cccc2c1Nc1ccc(CC)cc1	none
COc1ccccc1NC(=O)c1cc(-c2ccccc2Cl)nc2ccccc12	none
O=C(CSc1n[nH]c(-c2ccncc2)n1)c1ccc(Br)cc1	CBX7 AlphaScr 0.232
O=C1CCCc2c1[nH]c1ccc(Oc3ccccc3)cc21	none
Cc1ccc2cc(CCNC(=O)C(C)(C)C)c(=O)[nH]c2c1C	none
COc1ccc(-c2csc(Nc3cccc(C(=O)O)c3)n2)cc1	none
COC(=O)c1ccccc1NC(=O)c1cc2c(s1)-c1c(C)cccc1OC2	none
Cc1ccc2nc(-c3ccncc3)c(NC3CCCC3)n2c1	none
COc1ccc(NC(=O)C(Cc2ccccc2)NS(=O)(=O)c2cccs2)c(OC)c1 (stereo not given)	none
CCCCOc1ccc(-c2nc3c(C(=O)OC)c[nH]n3c2NC2CCCCCC2)cc1	CBX7 AlphaScr 0.21
Cc1ccn2c(NC3CCCC3)c(-c3ccncc3)nc2c1	none
CC(C)Cc1ccc(-c2csc(Nc3ccc(Oc4ccccc4)cc3)n2)cc1	CBX7 AlphaScr 0.49
Cc1ccc(Nc2nc(-c3ccc(I)cc3)cs2)cc1C	none
CC(=O)N1CCc2cc(S(=O)(=O)NC(CC(C)C)C(=O)Nc3ccccc3C)ccc21 (stereo not given)	none
CCOC(=O)c1[nH]cnc1C(=O)Nc1ccc(Br)cc1	none
Fc1cnc(Nc2cccc(Cl)c2)nc1Nc1cccc(Cl)c1	none
Cc1nc2c(C(=O)NCCC3=CCCCC3)cnn2c(C)c1Cc1cccc(Cl)c1	none
CCOC(=O)c1c(C)n(C)c2ccc(OCC(O)CNCCCO)cc12 (stereo not given)	none
COc1cc(OC)c(NC(=O)c2cnc(N3CCN(c4ccccn4)CC3)c3ccccc23)cc1Cl	none
CCN(CCCNC(=O)CCc1nc(-c2ccc(OC)cc2)no1)c1cccc(C)c1	CBX7 AlphaScr 0.42
COc1ccc(-c2csc(Nc3ccc(C)c(Cl)c3)n2)cc1F	CBX7 AlphaScr 0.392!
O=C(NCC1CCCO1)c1ccc2c(c1)N(Cc1ccccc1)C(=O)c1ccccc1S2=O (stereo not given)	none
O=C1Nc2cc(Cl)ccc2Oc2cc([N+](=O)[O-])cc(Oc3ccccc3)c21	none
CCc1ccc(NC(=O)CNC(=O)c2nn(-c3ccc(OC)c(OC)c3)c(=O)c3ccccc23)cc1	none
Cc1ccc(-n2c3c(cc(C(=O)Nc4ccc(Br)cn4)c2=O)C(=O)CC(C)(C)C3)cc1	none
Cc1nc2cc(C(=O)NC3CCCCCC3)ccc2n1-c1cccc(F)c1	none
CC(C)(C)n1cnc2cc(NCc3cccc4ccccc34)ccc21	none
O=C(CN1C(=O)COc2ccccc21)NCCN1CCN(c2ccccc2F)CC1	none
COc1cccc(Nc2nc(-c3ccc(C)cc3)cs2)c1	none
CC1CN(S(=O)(=O)c2ccc(C(=O)Nc3nc(-c4ccccn4)cs3)cc2)CC(C)O1 (stereo not given)	CBX7 AlphaScr 0.307
Cc1ccc(Nc2nnc(-c3ccc(C)c(S(=O)(=O)NC(C)(C)C)c3)c3ccccc23)cc1	none
Cc1cc(C)cc(-n2cnc3cc(C(=O)NC4CCCC4)ccc32)c1	none
COc1ccc(-c2csc(Nc3ccc(Oc4ccccc4)cc3)n2)cc1Br	CBX7 AlphaScr 0.42!
Cc1cc2cc(CCNC(=O)c3ccccc3Br)c(=O)[nH]c2cc1C	none
CCN(CC)S(=O)(=O)c1ccc(C(=O)Nc2nnc(C(C)C)s2)cc1	none
N#Cc1nc(COc2ccc(Cl)cc2)oc1N1CCCCCC1	CBX7 AlphaScr 0.37
COC(=O)CNc1c(-c2ccccn2)nc2ccc(Br)cn12	CBX7 AlphaScr 0.0635
CCc1ccccc1NS(=O)(=O)c1ccc2c(c1)n(C)c(=O)c(=O)n2C	none
CCOC(=O)c1cnc2ccc(OC)cc2c1Nc1ccc2c(c1)OCCO2	CBX7 AlphaScr 0.47
Cc1nc2c(-c3ccccc3)c(C)nn2c(C)c1CCC(=O)NCCCOC(C)C	none
O=C(CSc1nnc(-c2ccc(Cl)cc2)o1)N1CCCc2ccccc21	none
CCOC(=O)c1cnc2ccc(OCC)cc2c1Nc1cccc(C)c1	none
Cc1ccc(CCNS(=O)(=O)c2ccc3c(c2)CCN3C(=O)C2CC2)cc1	none
CCCCn1cnc2cc(NCc3ccc(Br)cc3)ccc21	CBX7 AlphaScr 0.255
Cc1ccccc1Cn1c(C(C)NC(=O)c2ccc(F)cc2)nc2ccccc21 (stereo not given)	none
Cc1ccc(-c2cc(-c3ccc(F)cc3)n3ncnc3n2)cc1	none
CCc1nnc(NC(=O)c2ccc(S(=O)(=O)N(CC)CC)cc2)o1	CBX7 AlphaScr 0.103
Cc1ccc(NC(=O)C2(N(C)C(=O)Cc3nc(N)n[nH]3)CCCCC2)cc1	none
O=S(=O)(Nc1nccs1)c1ccc(Nc2nnc(-c3ccc(Cl)cc3)c3ccccc23)cc1	CBX7 AlphaScr 0.23
O=C(NCc1ccccc1Cl)C1CCC(=O)N1CCc1ccccc1 (stereo not given)	none
Cc1ccc(C(=O)Nc2sc3c(c2C(=O)N2CCCCCC2)CCCC3)cc1	none
Cc1ccnc(N2C(=O)c3ccccc3C2Nc2ccc(Br)c(C)c2)c1 (stereo not given)	none
Cc1ccc(CCNC(=O)CN2C(=O)COc3ccc(C(C)(C)C)cc32)cc1	none
Cc1ccc(-c2nnc(Nc3ccc(Cl)cc3)c3ccccc23)cc1S(=O)(=O)NCCO	none
COc1ccc(NC(=O)c2cc(-c3cccs3)nc3ccccc23)c(OC)c1	none
Clc1ccc(-c2csc(Nc3ccc(Oc4ccccc4)cc3)n2)cc1	none
Cc1ccc(-n2ncc3c(NCCO)ncnc32)c(C)c1	none
COc1ccc(-c2csc(NC(=O)c3ccccc3)n2)cc1	none
CCCn1cnc2cc(NCc3ccc(OC)c(OC)c3)ccc21	none
Cc1ccc(C(=O)CSc2n[nH]c(-c3ccncc3)n2)cc1	none
CCc1ccc(OCCCC(=O)NCCc2nc3ccccc3[nH]2)cc1	none
CCOc1ccc(Nc2nc(-c3ccc(OC)c(F)c3)cs2)cc1	none
COc1ccc(-c2noc(CCC(=O)NCCN(C)C)n2)cc1	none
CCOC(=O)N1CCc2c(sc(NCc3ccncc3)c2C(=O)Nc2cc(OC)ccc2OC)C1	none
